The text below walks through data of PubChem BioAssay (NCI).

Compounds without any hit were thinned out: in the full panel of roughly 83,000, 20% have a hit.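 A percent growth of 40 corresponds to 60% growth inhibition; 0 means no net growth; -100 means all cells died. Active threshold: below 10.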 A number with no mark means an inactive call. Activity calls are given as the source filed them.

This test concerns HL-60(TB) leukemia. Description: NCI-60 one-dose screen, 48 h (100 = growth as untreated, 0 = no growth, -100 = all killed). As to conditions: 10 µM unless noted.
For the compound `O=C1Nc2ccccc2/C1=C\c1c(-c2ccccc2)nc2ccccn12`, the growth was -10.7% (active). The figure for `CSc1nc2[nH]ncc2c(=O)[nH]1` is 114%; for `CC(=O)Oc1ccc(N2C(=O)C(Cl)=C(Nc3cccc(C(F)(F)F)c3)C2=O)cc1` it is 96.5%.

Regarding `NC(=NCCCOc1ccc(F)cc1)Nc1ccc(I)cc1`, the growth is 72.6%. Consider `C1CN(CC2CCC(CN3CCOCC3)O2)CCO1` (stereo not given), for which the growth was 87%. The figure for `O=CNc1ccc2c(c1)Cc1cccc(NC=O)c1-2` is 70.6%; for `COc1ccc(C2=NN(C(=O)c3cc(OC)c(OC)c(OC)c3)C(c3ccc(C#N)cc3)C2)cc1OC` (stereo not given) it is 4.24% (active). The figure for `CCn1c(O)c(/C=N/NC(=O)C(C)c2ccc(CC(C)C)cc2)sc1=S` (stereo not given) is -32.5% (active). In the case of `NC(N)=N/N=C(\c1ccccc1)C(O)c1ccccc1` (stereo not given), the growth was 96.7%. The figure for `O=c1c2c(=NCCN3CCCC3)cc3c(=O)n(CCCN4CCOCC4)c(=O)c4c(-c5ccc(CN6CCCC6)cc5)cc(c(O)n1CCCN1CCOCC1)c2c4-3` is -36.5% (active); for `COc1ccc2c(c1)c(-c1nc(-c3c[nH]c4ncccc34)cs1)cn2CCCN1CCOCC1` it is 17.4%; for `Cc1cc(Nc2ccc(Cl)cc2)nc(NCCCNc2ccnc3cc(Cl)ccc23)n1` it is -76.8% (active).

For the compound `O=C1c2nsnc2C(=O)c2c(F)c(F)c(F)c(F)c21`, the growth was -41.9% (active). The figure for `O=Cc1ncc(-c2ccc(C(F)(F)F)cc2)c(NC2CCCCCC2)n1` is -50.6% [100 µM] (active); for `CC(=O)Nc1ccc(NC(C)=O)c2c1C(=O)c1ccccc1C2=O` it is 154%; for `Cc1ccc2[nH]cc(-c3nc(-c4cn(C)c5ncccc45)cs3)c2c1` it is 63.7%. Regarding `O=C1C=CN2C(=O)CC=CC2[C@@H]1O` (stereo not given in full), the growth is 98.1%. The value for `CCCOC(=O)C1(O)CCCC1` was 107%. The value for `COc1cc(OC)c(C(=O)/C=C/c2cc3c(cc2OCc2ccccc2)OC(C)(C)CC3)cc1CC=C(C)C` was -28.5% (active); that for `COc1ccc(-c2cc(-c3ccc(N(C)C)cc3)c(C#N)c(N3CCCC3)n2)cc1` was 67.2%. Turning to `CCCCC[n+]1ccc(SCC(=O)N(C)c2ccc(Oc3ccccc3)cc2)c2ccccc21`, the growth was 3.74% (active). The value for `Cc1nc2ccccc2c(=O)n1-c1cccc(OCc2cn(-c3cccc(O)c3)nn2)c1` was 101%; that for `O=C1c2ccc3c4c(ccc(c24)C(=O)N1CCCCO)C(=O)N(CCCCO)C3=O` was 7.09% (active); that for `CCN(CC)CCOC(=O)c1cc(OCc2ccccc2)c(OCc2ccccc2)c(OCc2ccccc2)c1` was 59.6%. The figure for `COc1cnc2c(c1)C(=O)c1c-2n(CCCNC(C)C)c(=O)c2cc([N+](=O)[O-])ccc12` is -65% (active); for `Cc1ccc(N=NC2C(=O)N(c3ccc(Cl)cc3)N(c3ccc(Cl)cc3)C2=O)cc1` it is 103%; for `Cc1cc(C)c(CCc2cc(C)c(C)cc2C)cc1C` it is 99.9%. The value for `N#CN1CC[C@H](C(=O)Nc2ncc(-c3ccncc3)s2)C1` was -28.5% (active); that for `CN(Cc1cnc2nc(N)nc(N)c2n1)c1ccc(C(=O)NC(CCC(=O)O)C(=O)O)cc1Br` (stereo not given) was 45.2%. With `Nc1c(Br)cc2c(c1Br)Cc1cc([N+](=O)[O-])ccc1-2`, the growth was 69.6%. The figure for `COC(=O)[C@]12CC[C@@H](C)[C@H](C)[C@@H]1C1=CC[C@@H]3[C@@]4(C)C(C=O)=C[C@@](C)(COC(=O)/C=C/c5ccccc5)[C@@H]4[C@H](O)C[C@@]3(C)[C@]1(C)CC2` is -13% (active); for `CCCCCCCCN1C(=O)/C(=c2\sc3n(c2=O)C2C(NN=3)N(CC)C(=O)N2CC)c2ccccc21` (stereo not given) it is 114%. The value for `CC(=O)[C@H]1CC[C@H]2[C@@H]3CCC4=CC(=O)C=C[C@]4(C)[C@H]3CC[C@]12C` was 90.9%; that for `CCN(CC)CCCC(Nc1c2ccc(Cl)cc2nc2ccc(OC)cc12)c1ccc(Cl)cc1` (stereo not given) was -16.2% (active); that for `Oc1ccccc1-c1nnc(Cn2c(Cc3cccc4ccccc34)nc3ccccc32)o1` was 96%. Regarding `CC(C)(C)c1ccc(S(=O)(=O)N[C@H]2CC[C@H]3[C@@H]4CCc5cc(O)c([N+](=O)[O-])cc5[C@H]4CC[C@]23C)cc1`, the growth was 60.7%.

With `S=c1nn[nH]c2ccccc12`, the growth is 105%.

Regarding `OCCOc1ccc(-c2cc(-c3ccccn3)nc(-c3ccccn3)c2)cc1`, the growth was -36.1% (active).

For `O=C1C(Cl)=C(Nc2ccc(S(=O)(=O)c3ccc(NC4=C(Cl)C(=O)c5ccccc5C4=O)cc3)cc2)C(=O)c2ccccc21`, the growth is 32.7%. The value for `CCCCCCCCn1ccc2cc(NC(=O)CN3CCN(c4nc(C)cc(N5CCCCC5)n4)CC3)ccc21` was 71%.
